Assay results published in PubChem BioAssay (NCATS).
Results filed as inconclusive are left out. Entries that show only a call come without a potency. A number with no mark means an inactive call. Activity calls are given as the source filed them. The call rests on the fitted dose curve; in most records, active means well fitted inhibition curve with a large enough effect; inconclusive means small, poorly fitted or top-dose-only effect; inactive means flat fitted curve, though single readings scatter.

Assay: P-glycoprotein substrates identified in KB-8-5-11 adenocarcinoma cell line, qHTS therapeutic library screen (AID 1346987); further: nearly all actives have a fitted effect of over 65% in size
Conditions: KB-8-5-11 (P-gp overexpressing) viability, CellTiter-Glo, 72 h; series mostly up to 44.5 µM
In short: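 Steps: plate 500 KB-8-5-11 cells/well in DMEM + 10% FCS (colchicine removed); pin compounds in dose-response; incubate 72 h, 37 degree C, 5% CO2; add CellTiter-Glo, 5 min; read luminescence.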
Potency means the concentration at half of the fitted maximal effect.

SMILES | Potency | activity change, negative = cytotoxicity
OCC1OC(Oc2cc(O)cc(/C=C/c3ccc(O)cc3)c2)C(O)C(O)C1O (stereo unspecified) | inactive | –
C[C@@H]1C(=O)OC[C@H]2C(C(=O)O)=C[C@@H]3CC(C)(C)C[C@]312 | inactive | –
Nc1ncnc2c1nc(N)n2[C@@H]1O[C@H](CO)[C@@H](O)[C@H]1O | 1.16 µM (active) | –
CCOc1cc(N2CCC(O)CC2)ccc1Nc1ncc2c(n1)N(C1CCCC1)CCC(=O)N2C | 11.6 µM (active) | –
CC(=O)O[C@@](C)(C(=O)/C=C/C(C)(C)O)[C@H]1[C@H](O)C[C@@]2(C)[C@@H]3CC=C4[C@@H](C=C(O)C(=O)C4(C)C)[C@]3(C)C(=O)C[C@]12C | 0.796 µM (active) | –
C/C=C/C(O)C1OC(=O)CC1Nc1ccc(C(=O)O)cc1 (stereo unspecified) | inactive | –
C=C[C@H]1[C@H](O[C@@H]2O[C@H](CO)[C@@H](O)[C@H](O)[C@H]2O)OC=C(C(=O)OC)[C@H]1CCOC(=O)c1cc(O)c(O)c(O)c1 | inactive | –
C[C@@H]1CCC2C(C)(C)[C@H](O)CC[C@]2(C)[C@@]12Cc1c(O)cc3c(c1O2)CN([C@@H](CCC(=O)O)C(=O)O)C3=O (stereo partly specified) | inactive | –
CCO[C@@H]1OC(=O)C[C@@H]1NC(=O)[C@@H]1CCCN1C(=O)[C@@H](NC(=O)c1ccc(N)c(Cl)c1)C(C)(C)C | inactive | –
CC(=O)O[C@H]1C[C@@]2(C)[C@@H](CC[C@H]3[C@@]4(C)C=CC(=O)[C@@H](C)[C@@H]4[C@H](O)C(=O)[C@@]32C)/C1=C(/CCC=C(C)C)C(=O)O | inactive | –
c1ccc(-c2ncc(CN3CCN(c4ncccn4)CC3)[nH]2)cc1 | inactive | –
CCC1C(=O)N(C)c2cnc(Nc3ccc(C(=O)NC4CCC(N5CCN(CC6CC6)CC5)CC4)cc3OC)nc2N1C(C)C (stereo unspecified) | 0.291 µM (active) | –
C[C@@H]1C(=O)O[C@H]2[C@H](O)C34[C@H]5C[C@@H](C(C)(C)C)C36[C@@H](OC(=O)[C@@H]6O)O[C@@]4(C(=O)O5)[C@@]12O (stereo partly specified) | inactive | –
O=C(NCc1ccccn1)Nc1nnc(-c2ccco2)o1 | inactive | –
CC(=O)NC1=NN(C(C)=O)C(C)(c2ccccc2)S1 (stereo unspecified) | 5.8 µM (active) | –
CC1=CC(=O)CC(C)(C)C1/C=C/C(C)O[C@@H]1O[C@H](CO)[C@@H](O)[C@H](O)[C@H]1O[C@@H]1OC[C@](O)(CO)[C@H]1O (stereo partly specified) | inactive | –

SMILES | Potency | activity change, negative = cytotoxicity
C[C@@H]([C@@H](O)c1ccc(O)cc1)N1CCC(O)(c2ccccc2)CC1 | inactive | –
CC1=CC(=O)CC(C)(C)[C@H]1/C=C/C(CO)O[C@@H]1O[C@H](CO)[C@@H](O)[C@H](O)[C@H]1O (stereo partly specified) | inactive | –
COc1cc(C(=O)OC[C@H]2O[C@@H](Oc3ccccc3/C=C/C(=O)O)[C@H](O)[C@@H](O)[C@@H]2O)cc(OC)c1OC | inactive | –
CN(C)c1ccc2c(c1)OC(N)=C(C#N)C2c1cccc(C(F)(F)F)c1 (stereo unspecified) | 0.326 µM (active) | –
C=C(CCC1=C(C)[C@H]2[C@H](CC3[C@@H]4CC=C5C[C@@H](O)C[C@@H](O)[C@]5(C)C4[C@H](O)C[C@@]32C)O1)CO[C@@H]1O[C@H](CO)[C@@H](O)[C@H](O)[C@H]1O (stereo partly specified) | 1.53 µM (active) | –
CC1(C)CCC2(C(=O)OC3OC(CO)C(O)C(O)C3O)CCC3(C)C(=CCC4C5(C)CCC(OC6OC(C(=O)O)C(OC7OC(CO)C(O)C(O)C7O)C(OC7OC(CO)C(O)C(O)C7O)C6O)C(C)(C)C5CCC43C)C2C1 (stereo unspecified) | – | 4.92% [at 9.29 µM]
COC(=O)[C@@]1(c2ccc(C)cc2)C[C@H]1CN1CCC(O)(c2ccccc2)CC1 | inactive | –
COc1cc(O)cc(C)c1C(=O)O[C@H]1[C@@H](OC(C)=O)[C@H](n2ccc(=O)[nH]c2=O)O[C@@H]1CO | inactive | –
CC1(C)CC2=C3C=CC4C5(C)CCC(O)C(C)(C)C5CCC4(C)C3(C)CCC2(C)C(O)C1 (stereo unspecified) | inactive | –
C=CC(=O)Nc1cccc(Nc2nc(Nc3ccc(N4CCN(C(C)=O)CC4)cc3OC)ncc2C(F)(F)F)c1 | 20.6 µM (active) | –
COc1c(/C=C/C(C)(C)O)ccc2c1C(=O)OCc1cc(C)cc(O)c1O2 | inactive | –
COc1cc2ncnc(Nc3ccc(F)c(Cl)c3)c2cc1NC(=O)/C=C/CN1CCCCC1 | 10.3 µM (active) | –
CC(O)CCC1C(CO[C@@H]2O[C@H](CO)[C@@H](O)[C@H](O)[C@H]2O)CC(O)CC1(C)C (stereo partly specified) | inactive | –
Nc1ccc(-c2cccc3c(=O)cc(N4CCOCC4)oc23)cc1 | 6.51 µM (active) | –
C=C[C@]1(C)C=C2CCC3C(C)(CCC[C@@]3(C)C(=O)O)C2CC1 (stereo partly specified) | inactive | –
